{"source": "PubChem BioAssay AID1159580", "about": "(chemical genetic matrix, 2015)", "experiment": "chemical genetic growth profiling, strain panel (AID 1159580);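 also: tested at 20 µM; growth read once vehicle control cultures reached saturation at 30 °C; 1 = growth at the plate median or of vehicle wells; lower values mean less growth of the strain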", "conditions": "S. cerevisiae deletion strains, growth OD", "key": {"[1]": {"conditions": "locus YDL101C, strain DUN1, stronger effect = lower value"}, "[2]": {"conditions": "locus YHR030C, strain SLT2, stronger effect = lower value"}}, "note": "The campaign covered roughly 5,500 compounds. About 2,000 (36%) were called active. Another 18% or so got no clear call; they are omitted. The list shows a part of the results. Values without a mark were called inactive. Rule as the data show it: active = normalized growth mostly below about 0.91 (no sharp cut-off); inconclusive = no clear call, values can overlap the other calls; inactive = mostly above about 0.92."}
{"smiles": "O=C(Oc1ccc(C2SCCS2)cc1)c1cccs1", "values": [{"measurement": "normalized growth", "setting": "locus YAR019C, strain CDC15, stronger effect = lower value", "value": 1}, {"measurement": "normalized growth", "setting": "locus YBL105C, strain PKC1, stronger effect = lower value", "value": 1.01}, {"measurement": "normalized growth", "setting": "locus YBR135W, strain CKS1, stronger effect = lower value", "value": 0.997}, {"measurement": "normalized growth", "setting": "locus YBR136W, strain MEC1, stronger effect = lower value", "value": 1.01}, {"measurement": "normalized growth", "setting": "locus YBR160W, strain CDC28, stronger effect = lower value", "value": 1}, {"measurement": "normalized growth", "setting": "locus YDL017W, strain CDC7, stronger effect = lower value", "value": 0.999}, {"measurement": "normalized growth", "setting": "locus YDL028C, strain MPS1, stronger effect = lower value", "value": 0.993}, {"measurement": "normalized growth", "setting": "[1]", "value": 1.01}, {"measurement": "normalized growth", "setting": "locus YDL108W, strain KIN28, stronger effect = lower value", "value": 0.996}, {"measurement": "normalized growth", "setting": "locus YDL132W, strain cdc53, stronger effect = lower value", "value": 0.995}, {"measurement": "normalized growth", "setting": "locus YDL214C, strain PRR2, stronger effect = lower value", "value": 0.775}, {"measurement": "normalized growth", "setting": "locus YDR052C, strain DBF4, stronger effect = lower value", "value": 1.01}, {"measurement": "normalized growth", "setting": "locus YDR054C, strain cdc34, stronger effect = lower value", "value": 1}, {"measurement": "normalized growth", "setting": "locus YDR226W, strain ADK1, stronger effect = lower value", "value": 1}, {"measurement": "normalized growth", "setting": "locus YDR477W, strain SNF1, stronger effect = lower value", "value": 0.818}, {"measurement": "normalized growth", "setting": "locus YER123W, strain YCK3, stronger effect = lower value", "value": 0.812}, {"measurement": "normalized growth", "setting": "locus YER133W, strain GLC7, stronger effect = lower value", "value": 0.834}, {"measurement": "normalized growth", "setting": "locus YFL009W, strain cdc4, stronger effect = lower value", "value": 1}, {"measurement": "normalized growth", "setting": "locus YFL029C, strain CAK1, stronger effect = lower value", "value": 1.02}, {"measurement": "normalized growth", "setting": "locus YFR003C, strain YPI1, stronger effect = lower value", "value": 1.01}, {"measurement": "normalized growth", "setting": "locus YFR019W, strain FAB1, stronger effect = lower value", "value": "0.689 (active)"}, {"measurement": "normalized growth", "setting": "locus YFR028C, strain CDC14, stronger effect = lower value", "value": 0.988}, {"measurement": "normalized growth", "setting": "locus YGR040W, strain KSS1, stronger effect = lower value", "value": 0.869}, {"measurement": "normalized growth", "setting": "locus YGR052W, strain FMP48, stronger effect = lower value", "value": 0.821}, {"measurement": "normalized growth", "setting": "locus YGR092W, strain DBF2, stronger effect = lower value", "value": 0.768}, {"measurement": "normalized growth", "setting": "[2]", "value": "0.667 (active)"}, {"measurement": "normalized growth", "setting": "locus YHR079C, strain IRE1, stronger effect = lower value", "value": 0.678}, {"measurement": "normalized growth", "setting": "locus YHR082C, strain KSP1, stronger effect = lower value", "value": 0.716}, {"measurement": "normalized growth", "setting": "locus YHR205W, strain SCH9, stronger effect = lower value", "value": 0.936}, {"measurement": "normalized growth", "setting": "locus YIL147C, strain SLN1, stronger effect = lower value", "value": 1}, {"measurement": "normalized growth", "setting": "locus YJL095W, strain BCK1, stronger effect = lower value", "value": 0.572}, {"measurement": "normalized growth", "setting": "locus YJL128C, strain PBS2, stronger effect = lower value", "value": 0.951}, {"measurement": "normalized growth", "setting": "locus YJL157C, strain FAR1, stronger effect = lower value", "value": 0.716}, {"measurement": "normalized growth", "setting": "locus YJR016C, strain ILV3, stronger effect = lower value", "value": 1}, {"measurement": "normalized growth", "setting": "locus YJR066W, strain TOR1 (second series), stronger effect = lower value", "value": 0.884}, {"measurement": "normalized growth", "setting": "locus YJR066W, strain TOR1, stronger effect = lower value", "value": 0.684}, {"measurement": "normalized growth", "setting": "locus YKL048C, strain ELM1, stronger effect = lower value", "value": 0.937}, {"measurement": "normalized growth", "setting": "locus YKL067W, strain YNK1, stronger effect = lower value", "value": "0.684 (active)"}, {"measurement": "normalized growth", "setting": "locus YKL101W, strain HSL1, stronger effect = lower value", "value": 0.852}, {"measurement": "normalized growth", "setting": "locus YKL193C, strain SDS22, stronger effect = lower value", "value": 0.997}, {"measurement": "normalized growth", "setting": "locus YKL203C, strain TOR2, stronger effect = lower value", "value": 0.876}, {"measurement": "normalized growth", "setting": "locus YLR113W, strain HOG1, stronger effect = lower value", "value": 0.884}, {"measurement": "normalized growth", "setting": "locus YLR133W, strain CKI1, stronger effect = lower value", "value": 0.896}, {"measurement": "normalized growth", "setting": "locus YLR403W, strain SFP1, stronger effect = lower value", "value": 0.763}, {"measurement": "normalized growth", "setting": "locus YML070W, strain DAK1, stronger effect = lower value", "value": 0.726}, {"measurement": "normalized growth", "setting": "locus YMR001C, strain CDC5, stronger effect = lower value", "value": 1.01}, {"measurement": "normalized growth", "setting": "locus YMR205C, strain PFK2 (second series), stronger effect = lower value", "value": 0.805}, {"measurement": "normalized growth", "setting": "locus YMR277W, strain FCP1, stronger effect = lower value", "value": 1}, {"measurement": "normalized growth", "setting": "locus YNL006W, strain LST8, stronger effect = lower value", "value": 1}, {"measurement": "normalized growth", "setting": "locus YNL020C, strain ARK1, stronger effect = lower value", "value": 0.829}, {"measurement": "normalized growth", "setting": "locus YNL161W, strain CBK1, stronger effect = lower value", "value": 1}, {"measurement": "normalized growth", "setting": "locus YNL183C, strain NPR1, stronger effect = lower value", "value": 0.81}, {"measurement": "normalized growth", "setting": "locus YNL207W, strain RIO2, stronger effect = lower value", "value": 1}, {"measurement": "normalized growth", "setting": "locus YNL222W, strain SSU72, stronger effect = lower value", "value": 0.999}, {"measurement": "normalized growth", "setting": "locus YNL307C, strain MCK1 (second series), stronger effect = lower value", "value": 0.784}, {"measurement": "normalized growth", "setting": "locus YOL078W, strain AVO1, stronger effect = lower value", "value": 0.997}, {"measurement": "normalized growth", "setting": "locus YOL136C, strain PFK27, stronger effect = lower value", "value": 0.701}, {"measurement": "normalized growth", "setting": "locus YOR061W, strain CKA2, stronger effect = lower value", "value": 0.737}, {"measurement": "normalized growth", "setting": "locus YOR119C, strain RIO1, stronger effect = lower value", "value": 0.785}, {"measurement": "normalized growth", "setting": "locus YOR231W, strain MKK1, stronger effect = lower value", "value": "0.549 (active)"}, {"measurement": "normalized growth", "setting": "locus YOR329C, strain SCD5, stronger effect = lower value", "value": 1.01}, {"measurement": "normalized growth", "setting": "locus YPL031C, strain PHO85, stronger effect = lower value", "value": 0.697}, {"measurement": "normalized growth", "setting": "locus YPL153C, strain RAD53, stronger effect = lower value", "value": 0.777}, {"measurement": "normalized growth", "setting": "locus YPL204W, strain HRR25, stronger effect = lower value", "value": 0.852}, {"measurement": "normalized growth", "setting": "locus YPL209C, strain IPL1, stronger effect = lower value", "value": 1.01}, {"measurement": "normalized growth", "setting": "locus YPL256C, strain CLN2, stronger effect = lower value", "value": "0.776 (active)"}, {"measurement": "normalized growth", "setting": "locus YPR025C, strain CCL1, stronger effect = lower value", "value": 0.997}, {"measurement": "normalized growth", "setting": "locus YPR106W, strain ISR1, stronger effect = lower value", "value": 1.01}, {"measurement": "normalized growth", "setting": "locus YPR111W, strain DBF20, stronger effect = lower value", "value": 1}, {"measurement": "normalized growth", "setting": "strain NNK1, stronger effect = lower value", "value": 1.03}, {"measurement": "normalized growth", "setting": "strain TSCII, stronger effect = lower value", "value": 1.02}]}
{"smiles": "O=C(Oc1ccc(F)cc1)c1cccs1", "values": [{"measurement": "normalized growth", "setting": "locus YAL013W, strain DEP1, stronger effect = lower value", "value": 1.01}, {"measurement": "normalized growth", "setting": "locus YBR229C, strain ROT2, stronger effect = lower value", "value": 1.01}, {"measurement": "normalized growth", "setting": "[1]", "value": 1.03}, {"measurement": "normalized growth", "setting": "locus YDR150W, strain NUM1, stronger effect = lower value", "value": 0.941}, {"measurement": "normalized growth", "setting": "locus YEL061C, strain CIN8, stronger effect = lower value", "value": 1}, {"measurement": "normalized growth", "setting": "locus YGR078C, strain PAC10, stronger effect = lower value", "value": 1.01}, {"measurement": "normalized growth", "setting": "[2]", "value": 0.987}, {"measurement": "normalized growth", "setting": "locus YHR087W, strain rtc3, stronger effect = lower value", "value": 0.992}, {"measurement": "normalized growth", "setting": "locus YJR043C, strain POL32, stronger effect = lower value", "value": 1.03}, {"measurement": "normalized growth", "setting": "locus YJR075W, strain HOC1, stronger effect = lower value", "value": 0.986}, {"measurement": "normalized growth", "setting": "locus YLR039C, strain RIC1, stronger effect = lower value", "value": 1.05}, {"measurement": "normalized growth", "setting": "locus YLR058C, strain SHM2 (second series), stronger effect = lower value", "value": 0.995}, {"measurement": "normalized growth", "setting": "locus YLR085C, strain ARP6, stronger effect = lower value", "value": 0.992}, {"measurement": "normalized growth", "setting": "locus YLR262C, strain YPT6, stronger effect = lower value", "value": 0.967}, {"measurement": "normalized growth", "setting": "locus YML094W, strain GIM5, stronger effect = lower value", "value": 0.989}, {"measurement": "normalized growth", "setting": "locus YMR219W, strain ESC1, stronger effect = lower value", "value": 0.993}, {"measurement": "normalized growth", "setting": "locus YMR263W, strain SAP30, stronger effect = lower value", "value": 0.966}, {"measurement": "normalized growth", "setting": "locus YNL153C, strain GIM3, stronger effect = lower value", "value": 1.02}, {"measurement": "normalized growth", "setting": "locus YNL298W, strain CLA4 (second series), stronger effect = lower value", "value": 1.03}, {"measurement": "normalized growth", "setting": "locus YNL322C, strain KRE1, stronger effect = lower value", "value": 1}, {"measurement": "normalized growth", "setting": "locus YNR030W, strain Alg12, stronger effect = lower value", "value": 1.02}, {"measurement": "normalized growth", "setting": "locus YPL055C, strain LGE1, stronger effect = lower value", "value": 0.91}, {"measurement": "normalized growth", "setting": "locus YPL241C, strain CIN2, stronger effect = lower value", "value": 1}, {"measurement": "normalized growth", "setting": "locus YPR135W, strain CTF4, stronger effect = lower value", "value": 1.01}]}
